# Screening data (PubChem)
# HSF1 inh = HSF1 inhibition; NIH3T3-HGL HSE-luciferase, MG132-induced, luminescence 8 h; active compounds read low; activity change, negative = inhibition, % at 7.5 µM (by protocol); 300,000 compounds, 0.77% hits;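 active means more than half of replicate wells show activity change below -50%, luminescence cut by over half; inconclusive means some wells, but at most half, below -50%; inactive means no replicate well below -50%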;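 further: luciferase reports HSF-1 transcriptional activity via heat shock element; 0% = median of DMSO wells and -100% = zero luminescence signal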
# HSF1 activator = increases HSF-1 driven luciferase reporter signal | activation, % at 9 µM | 300,000 compounds, 1.7% hits | AID 504408 | NIH3T3-HGL HSF-1 luciferase reporter, MG132, 8 h; 100% = twice DMSO control signal;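 active means mean replicate activation of at least 50% with a set share of replicates each reaching 50%; inconclusive means only one of those two conditions met; inactive means mean below 50% and too few replicates reaching it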;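 further: 0% = median of the neutral control wells and 100% = twice that signal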
# EBV LMP1 NFkB = inhibitors of Epstein-Barr LMP1-induced NF-kappaB reporter; 350,000 compounds, 0.69% hits; inhibition, % at 12.5 µM; LMP1-induced NF-kappaB luciferase reporter cells, luminescence; in the data active means inhibition above about 41%; inconclusive means no clear call, values can overlap the other calls;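 further: 0% = neutral control wells and 100% = reference inhibitor control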
# TROY NFkB inh = TROY signaling inhibition; AID 1347056; 360,000 compounds, 0.98% hits; Q293 LMP1-TROYcd NF-kB luciferase reporter, 4 h; inhibition, % at 10 µM;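 active means compounds whose plate-normalised and pattern-corrected inhibition of the luciferase reporter signal at the single screening dose is 50% or more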
# TWEAK Fn14 block = blocks TWEAK-Fn14 interaction in a reporter cell assay; TWEAK-stimulated Fn14 reporter cells, luciferase luminescence, 8 h; inhibition, % at 10 µM; 360,000 compounds, 2% hits; in the data active means inhibition above about 50%
# HSP90 refold inh = blocks HSP90-mediated luciferase refolding in reticulocyte lysate; Rabbit reticulocyte lysate, luciferase refolding luminescence, 3 h; inhibition, % at 5.6 µM; 290,000 compounds, 0.91% hits;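 active means inhibition above the screen-wide mean plus 3 SD, computed separately per campaign, cut at about 16% in these data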;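 further: 0% = DMSO wells and 100% = 60 µM geldanamycin wells; inhibitors lower the luminescence because luciferase stays unfolded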
# Active calls of the source: *; ? = inconclusive; . = no result shown; ! = not active in a repeat. A selection: hits, their analogues and other compounds. The true share with any hit is near 4.7%.
SMILES,HSF1 inh,HSF1 activator,EBV LMP1 NFkB,TROY NFkB inh,TWEAK Fn14 block,HSP90 refold inh
C[C@@H]1O[C@@H](O[C@@H]2C=C3CCC4C(CC[C@]5(C)[C@@H](c6ccc(=O)oc6)CC[C@]45O)[C@@]3(C)CC2)[C@H](O)[C@H](O)[C@H]1O (stereo partly drawn),.,.,88*,47,82*,.
CC1=CC2/C=C(\C)CCC(O)C(O)/C=C/C(=O)C23C(=O)NC(CC(C)C)C3C1C (stereo not drawn),-28,-24,13,61*,93*,3
COc1ccc(CC(=O)N2CCN(C)CC2)cc1,-4,-3,3,5,18,3
COCCOC(=O)c1c(N)n(Cc2ccccc2)c2nc3ccccc3nc12,-4,22,21,65*,20,10
O=C(O)C(O)(c1ccc(Cl)cc1)C1(O)CCCC1 (stereo not drawn),.,.,-12,5,26,.
COc1ccc(-c2ccc3c(c2)CN(C(=O)CCc2ccccc2)Cc2cnnn2-3)cc1,.,.,.,20,-16,.
COc1cccc(C2CCN(C)C2)c1 (stereo not drawn),.,.,3,0,-8,.
COc1ccc(C(=O)O)cc1OC,.,.,-7,-6,12,.
CCCCCn1c(N)c(C(=O)NCc2cccs2)c2nc3ccccc3nc21,8,4,.,.,.,4
CCCCCCn1c(N)c(C(=O)NCCN2CCOCC2)c2nc3ccccc3nc21,15,13,1,.,56*,0
COC1=C(C)C(=O)C2=C(C1=O)C(CO)N1C(C#N)C3CC4C(C1C2N1CCOC41)N3C (stereo not drawn),.,.,86*,2,37,.
NC(=S)c1cn(C2OC(CO)C(O)C2O)c2ncnc(N)c12 (stereo not drawn),-67*,-71,4,68*,103*,3
COc1ccc(N2C(=O)NC(=O)/C(=C\c3ccc([N+](=O)[O-])s3)C2=O)cc1,13,27,3,16,7,7
Oc1ccc(-[n+]2c(-c3ccccc3)cc(-c3ccccc3)cc2-c2ccccc2)cc1,-5,4,32,62*,87*,.
Cc1cccc(CN2CCCN(Cc3ccc(Cl)cc3)S2(=O)=O)c1,1,1,-10,12,-10,0
COc1ccc(CCNCc2cccn2C)cc1,3,-2,69*,5,-17,-1
CCC(C)C1NC(=O)C(NC(=O)C(CC(C)C)N(C)C(=O)C2CCCN2C(=O)C(C)O)C(C)OC(=O)C(Cc2ccc(OC)cc2)N(C)C(=O)C2CCCN2C(=O)C(CC(C)C)NC(=O)[C@H](C)C(=O)[C@H](C(C)C)OC(=O)CC1O (stereo partly drawn),.,.,93*,85*,102*,.
CN(Cc1cccc(-c2cccnc2)c1)C(=O)Oc1ccc([N+](=O)[O-])cc1,.,.,.,56*,83*,.
C=CCN1CC[C@]23c4c5ccc(O)c4O[C@H]2C(=O)CC[C@@]3(O)[C@H]1C5,7,0,10,-3,-5,-3
Cc1ccc(OC(=O)N(C)C[C@H]2OCc3cnnn3CCCC(=O)N([C@@H](C)CO)C[C@H]2C)cc1,.,.,-8,-4,-7,.
COC(=O)C1=C(c2ccc(OCc3ccccc3)c(F)c2)C[C@@H]2CC[C@H]1N2C,.,.,-10,52*,21,.
CN(C)c1ccc(/C=C/c2cc[n+](C)c3ccccc23)cc1,.,.,42*!,48,53*!,2
CC[n+]1c(/C=C/C=C/c2ccc(N(C)C)cc2)sc2ccccc21,-4,-27,39,52*,56*,2
CCCCn1nnnc1C(CCc1ccccc1)N1CCC(n2c(=O)[nH]c3ccccc32)CC1 (stereo not drawn),.,.,.,27,31,.
CCOc1ccc(-n2c(-c3cccs3)nc3ccccc3c2=O)cc1,-4,6,0,17,23,1
SMILES,HSF1 inh,HSF1 activator,EBV LMP1 NFkB,TROY NFkB inh,TWEAK Fn14 block,HSP90 refold inh
O=C1NC(=S)NC(=O)C1=Cc1cccn1-c1ccc(O)cc1,139,154*,16,49,71*,1
CCOC(=O)[C@]12Cc3cc(OC)ccc3[C@H]1N(C1CCCCC1)C(=O)c1cc(OC)ccc12,.,.,.,55*,11,.
O=C1CC(N2CC=C(c3ccc(F)cc3)CC2)C(=O)N1c1ccc(F)cc1 (stereo not drawn),-71*,-78,2,-20,3,5
COc1ccc(NC(=S)N2Cc3ccccc3-n3nncc3C2)c(OC)c1,.,.,6,7,18,.
O=C(c1ccc(CS(=O)(=O)c2ccc(Br)cc2)o1)N1CCC2(CC1)OCCO2,1,7,3,-16,9,1
CCN(CC)c1ccc(/C=C/[N+](=O)[O-])cc1,34,?,3,-5,-6,7
S=C=Nc1cccc(C2(N3CCCCC3)CCCCC2)c1,.,.,-12,-5,-3,.
CC12CC[C@H]3[C@@H](CCC4(O)C[C@H](O)CCC34/C=N/NC(=O)c3ccccc3F)C1(O)CCC2C1=CC(=O)OC1 (stereo partly drawn),-4,-1,2,-13,95*,0
COC(=O)[C@@H]1N=C(c2ccc(OC)cc2)O[C@]12C(=O)N(Cc1ccc(OC)cc1)c1ccccc12,.,.,.,3,20,.
CCn1nc(-c2cccs2)nc2c(=O)n(C)c(=O)nc1-2,.,.,33,66*,73*,.
CCOC(=O)c1ccc(N2C(=O)CC(N3CC=C(c4ccc(F)cc4)CC3)C2=O)cc1 (stereo not drawn),4,-15,0,-4,-2,0
CC(=O)OC(C)(C)/C=C/C(=O)C(C)(O)C1C(O)CC2(C)C3CC=C4C(CC(O)C(=O)C4(C)C)C3(C)C(=O)CC12C (stereo not drawn),.,.,12,61*,63*,.
CC(NS(C)(=O)=O)c1nnc2n1-c1ccc(Br)cc1C(c1ccccc1Cl)=NC2 (stereo not drawn),-1,8,6,-16,24,.
O=C(O)c1cc[c]([Hg][Cl])cc1,.,.,0,-6,65*,.
CCOC(=O)c1cc2c(cn1)[C@@H](CCO)NC2,.,.,-3,-6,5,.
Clc1ccc(C[n+]2c(-c3ccccc3)cc(-c3ccccc3)cc2-c2ccccc2)cc1,-8,1,?,51*,73*,.
CCOC(=O)[C@]12Cc3cc(C)ccc3[C@H]1N(C(C)C)C(=O)c1ccccc12,.,.,.,18,-59,.
COc1ccc(OC(=O)N(C)C[C@@H]2OCc3cnnn3CCCC(=O)N([C@H](C)CO)C[C@H]2C)cc1,.,.,-41,-3,-3,.
CCOC(=O)CC1c2ccccc2-n2nncc2CN1CC1CCCCC1 (stereo not drawn),.,.,5,-20,-10,.
O=C1NCN(c2ccccc2)C12CCN(C(CCc1ccccc1)c1nnnn1C1CCCC1)CC2 (stereo not drawn),.,.,.,5,41,.
CC1=C(C)CN2CC(C#N)=C(N)C2C1 (stereo not drawn),.,.,.,-22,-9,.
O=[N+]([O-])c1ccc(CN2CC=C(c3ccccc3)CC2)cc1,-15,5,43*,1,22,1
